Screening results deposited in PubChem BioAssay by National Center for Advancing Translational Sciences (NCATS).
Casp7 inh: caspase-7 (human) inhibition, allosteric or competitive; hit rate 0.02% among 75,000; recombinant caspase-7, Ac-DEVD-AFC fluorescence rate; Potency, µM (highest dose often 57.5 µM), for inactives: at the highest dose activity change, negative = inhibition, usual class: inhibitors; P55210; active means well fitted inhibition curve with a large enough effect in the main read-out, with a control signal flat, not every such curve was filed as active; inconclusive means small, poorly fitted or top-dose-only effect, or a change in a side signal; further: % of control where 0% means no effect
p53ts 39C tox: kills p53ts cells at the nonpermissive temperature; hit rate 1.5% among 130,000; Potency, µM (top dose mostly 46.1 µM), inactives show top-dose activity change, negative = cell killing, hits mostly cytotoxic; H1299-p53A138V viability at 39C, ATP luminescence, 24 h; further: on the % scale 0 is the no-effect control and ±100 the full control effect; nearly all actives have a fitted effect of over 55% in size
Casp1 inh: allosteric or competitive inhibitors of human caspase-1; AID 900; hit rate 0.03% among 75,000; Caspase-1 enzyme, Ac-WEHD-AFC fluorogenic rate; P29466; Potency, µM (series often up to 57.5 µM), inactives show at the top dose activity change, negative = inhibition, usual class: inhibitors;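 further: plate controls were vehicle for no effect and no substrate for full effect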
IkB signaling: suppresses IkB signaling in ABC-DLBCL reporter cells | ABC-DLBCL IkBa-CBG/CBR dual luciferase ratio, 4 h; response scale: scaled: untreated 0%, proteasome inhibitor 100% | Potency, µM (highest dose often 57.1 µM), for the others: at the top dose IkBa stabilization activation | hit rate 0.04% among 110,000 | AID 445; active means well fitted curve in the direction sought with a large enough effect in the signal ratio, not every such curve was filed as active; inconclusive means small, poorly fitted or top-dose-only effect, or a change in a side signal; the % refers to the signal ratio;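 further: the direction sought is a rising ratio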
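Luminescence ratio of IκBα-fused green versus native red beetle luciferase in OCI-Ly3 cells, 4 h post-doxycycline with compound; red signal alone, scaled from basal (0%) to zero light (-100%), flagged nonspecific or cytotoxic effects.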
p53ts 32C kill: kills p53ts cells at the permissive temperature | H1299-p53A138V at 32C, ATP luminescence viability, 24 h | Potency, µM (top dose mostly 46.1 µM), inactives show at the top dose activity change, negative = cytotoxicity, usual class: cytotoxic | hit rate 0.93% among 130,000 | AID 924;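 further: 0% = DMSO and -100% = full killing by reference compound; nearly all actives have a fitted effect of over 55% in size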
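ATP-content luminescence (ATPlite) read-out after 24 h compound exposure at 32C in H1299-p53A138V cells (600/well). Tested up to 46 uM. Normalized to DMSO (0%) and 100 uM tamoxifen (100% killing); Hill-fit AC50.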
FLuc inh: blocks Photinus pyralis firefly luciferase activity; P08659; purified firefly luciferase, luminescence, 8 min; Potency, µM (doses to about 57.1 µM), for inactives: at the highest dose activity change, negative = inhibition, usual class: inhibitors; hit rate 2.2% among 72,000; AID 411; further: on the % scale 0 is the no-effect control and ±100 the full control effect; nearly all actives have a fitted effect of over 40% in size
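Compounds were tested as concentration series (qHTS) against purified P. pyralis luciferase with luciferin and 10 uM ATP in 50 mM imidazole pH 7.2, 50 mM KCl, 7 mM MgCl2, 0.01% Tween 20, 0.05% BSA. Luminescence was read after 8 min at ambient temperature.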
Starred values were filed as active, the others as inactive; ? = inconclusive; . = no result shown; [ ] = remark or other dose. Compounds with a hit are over-represented: about 2.5% of the library has one in this group of screens. Unless noted, the call rests on the fitted dose curve; in most records, active means well fitted curve in the direction sought with a large enough effect; inconclusive means small, poorly fitted or top-dose-only effect, or another doubt; inactive means no such curve, though single readings can be large; an effect the other way counts as inactive or inconclusive. Potency means the concentration at half of the fitted maximal effect.

SMILES	Casp7 inh	p53ts 39C tox	Casp1 inh	IkB signaling	p53ts 32C kill	FLuc inh
O=C(Nc1ccc2oc(-c3ccccc3F)nc2c1)c1ccc2c(c1)OCCO2	-4.0%	-29.0%	-1.8%	?	12.6µM*	-29.3%
CCOC(=O)CC(=O)CSc1nc(-c2cccnc2)ccc1C#N	?	-7.2%	.	-1.1%	-14.6%	-6.9%
O=C(Nc1ccc(Cl)cc1)c1ccc2c(c1)OCO2	-4.2%	-28.8%	-4.1%	10.7%	?	3.98µM*
Cc1cccc(OCCSc2nc3ccc(NC(=O)COc4ccccc4F)cc3s2)c1	.	-0.7%	.	0.1%	-8.6%	.
COc1ccc(C)cc1NS(=O)(=O)c1cccc2cccnc12	-0.8%	17.3%	-1.0%	2.0%	18.9%	-0.8%
O=C1NC(=O)C(c2cn(-c3ccccc3)nc2-c2ccc(F)cc2)N1 (configuration not stated)	.	.	.	.	.	-0.9%[25.5 µM]
O=C(Oc1ccc(Br)cc1)C1CC(=O)N(c2ccc(F)cc2)C1 (configuration not stated)	3.4%	0.4%	-0.1%	2.0%	7.1%	2.9%
CCOC(=O)c1cccc(NC(=O)c2cccs2)c1	-0.7%	-4.3%	-2.7%	-0.3%	-10.1%	-27.0%
Fc1cc(F)c2nc(N3CCCCC3)sc2c1	-0.6%	-14.9%	-1.4%	-3.6%	-25.1%	?
Cc1ccc(C)c(Cn2c(=O)n(CCCCC(=O)NCc3ccccc3Cl)c(=O)c3ccccc32)c1	.	25.1µM*	.	2.6%	3.2%	.
Cc1ccccc1NC(=O)CN(C)S(=O)(=O)c1cccc2cccnc12	-1.4%	-1.6%	1.6%	-2.5%	6.4%	-3.9%
CCc1ccc2oc(-c3cc(N=Cc4cccc(OC)c4O)ccc3O)nc2c1	-6.1%	10µM*	-4.8%	?	10µM*	1.26µM*
COc1ccc(NC(=O)C(=O)NCC(c2cccnc2)N2CCc3ccccc3C2)cc1 (configuration not stated)	.	10µM*	.	-1.8%	?	.
CCC(C)n1c(=N)c(S(=O)(=O)c2ccc(C)cc2)cc2c(=O)n3cc(C)ccc3nc21 (configuration not stated)	.	23.4%	.	-1.9%	-1.4%	.
Cn1c(SC2=CS(=O)(=O)c3ccccc32)nc2ccccc21	7.5%	12.6µM*	0.0%	?	?	-2.1%
CN(C)c1ccc(NC(=S)c2ccccn2)cc1	-2.9%	2.51µM*	-1.5%	?	1.58µM*	0.794µM*
Cc1ccc(NC(=O)CSc2nc(=O)cc(N)n2CCc2ccccc2)cc1	.	20.3%	.	?	-4.6%	.
COc1cc(/C=C(\C#N)c2nc3ccccc3[nH]2)ccc1OCc1cccc(C(F)(F)F)c1	.	3.16µM*	.	-1.1%	12.6µM*	.
COc1ccc(-c2csc(NC(=O)CN3C(=O)CCC3=O)n2)c(OC)c1	.	7.6%	.	.	12.8%	.
COc1ccc(N(Cc2ccccc2)C(=O)c2nc(S(C)(=O)=O)ncc2Cl)cc1	.	3.98µM*	.	?	7.94µM*	.
CC(=O)Nc1ccc(-c2cn3ccsc3n2)cc1	-0.2%	?	-0.7%	7.4%	10µM*	15.8µM*
Nc1ccc(CCc2nc3ccccc3o2)cc1	-2.8%	?	-0.5%	7.2%	?	25.1µM*
COc1ccc(C(c2sc3ncnn3c2O)N2CC(C)OC(C)C2)cc1OC (configuration not stated)	-0.2%	-5.4%	-0.4%	12.1%	-13.9%	12.6µM*
Cc1cc(C)c2c(N=CN(C)C)c(C(=O)N3CCN(c4ncccn4)CC3)sc2n1	-2.6%	0.5%	-1.0%	-2.8%	11.6%	5.6%
CCn1nnc(NC(=O)c2cccnc2)n1	-1.6%	7.1%	0.4%	3.6%	-13.0%	-1.2%
COc1ccc(C2=NOC(CN3C(=O)c4ccccc4S3(=O)=O)C2)cc1 (configuration not stated)	-1.6%	31.7%	-1.8%	?	?	15.8µM*
COc1cc(C)cc2oc(=O)c(CC(=O)NCc3cccc(Cl)c3)c(C)c12	.	-18.3%	.	-0.6%	0.1%	.
CCNc1nc(-c2ccc(Cl)cc2)cs1	-0.3%	-28.4%	-1.6%	?	-11.2%	12.6µM*
